PubChem BioAssay
A number with no mark means an inactive call. Activity calls are given as the source filed them. Cut-off read from the data, not from the text of the source, unless noted: active = inhibition above about 42%; inactive = the rest.

Tests used:
[1] = StAR promoter reporter inhibitors, counter-screen for LRH-1 inverse agonist project, cell-based, luminescence, high throughput (AID 651611; in the data active = inhibition above about 28%); details: StAR promoter luciferase reporter counterscreen, at 3.6 µM, hits give high values
[2] = biological target: Nuclear receptor subfamily 5 group A member 2 (Homo sapiens) (UniProt O00482); test: LRH-1 (NR5A2) inverse agonists, retest, confirmation, cell-based, luminescence (AID 651613); details: cell-based LRH-1 luciferase reporter, inverse agonism; at 3.6 µM; hits give high values;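 note: HEK293T cells co-transfected with LRH-1 and StAR promoter luciferase reporter; 0% = vehicle wells and 100% = parental cells lacking receptor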
[3] = biological target: Steroidogenic factor 1 (Homo sapiens) (UniProt Q13285); test: SF1 (NR5A1) inverse agonists, counter-screen for LRH-1 inverse agonist project, cell-based, luminescence, high throughput (AID 651614; in the data active = inhibition above about 44%;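 note: cells cotransfected with StAR promoter reporter and SF1 expression vector; 0% = vehicle on cells with receptor and 100% = vehicle on cells lacking receptor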); details: cell-based SF1 luciferase reporter, at 3.6 µM, hits give high values
[4] = VP16 transactivation reporter inhibitors, counter-screen for LRH-1 inverse agonist project, cell-based, luminescence, high throughput (AID 651615; in the data active = inhibition above about 33%); details: Gal4-VP16 luciferase reporter cells, at 3.6 µM, hits give high values

Sequence of Nuclear receptor subfamily 5 group A member 2 (Homo sapiens) (O00482 whole entry, looked up): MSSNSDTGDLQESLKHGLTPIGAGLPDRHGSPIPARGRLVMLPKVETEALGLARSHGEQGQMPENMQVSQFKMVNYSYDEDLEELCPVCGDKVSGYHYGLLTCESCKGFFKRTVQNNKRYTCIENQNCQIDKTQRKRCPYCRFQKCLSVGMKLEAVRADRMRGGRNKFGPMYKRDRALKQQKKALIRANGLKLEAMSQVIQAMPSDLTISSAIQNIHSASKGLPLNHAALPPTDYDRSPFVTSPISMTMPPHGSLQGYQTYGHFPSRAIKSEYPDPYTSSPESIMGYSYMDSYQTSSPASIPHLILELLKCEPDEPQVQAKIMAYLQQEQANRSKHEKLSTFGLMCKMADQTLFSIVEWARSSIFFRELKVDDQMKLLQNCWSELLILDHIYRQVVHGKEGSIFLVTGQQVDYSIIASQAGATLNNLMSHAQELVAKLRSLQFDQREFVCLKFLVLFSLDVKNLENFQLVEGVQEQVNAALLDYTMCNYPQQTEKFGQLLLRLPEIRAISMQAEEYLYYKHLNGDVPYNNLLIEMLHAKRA
Sequence of Steroidogenic factor 1 (Homo sapiens) (Q13285 whole entry, looked up, the tested form may be a part): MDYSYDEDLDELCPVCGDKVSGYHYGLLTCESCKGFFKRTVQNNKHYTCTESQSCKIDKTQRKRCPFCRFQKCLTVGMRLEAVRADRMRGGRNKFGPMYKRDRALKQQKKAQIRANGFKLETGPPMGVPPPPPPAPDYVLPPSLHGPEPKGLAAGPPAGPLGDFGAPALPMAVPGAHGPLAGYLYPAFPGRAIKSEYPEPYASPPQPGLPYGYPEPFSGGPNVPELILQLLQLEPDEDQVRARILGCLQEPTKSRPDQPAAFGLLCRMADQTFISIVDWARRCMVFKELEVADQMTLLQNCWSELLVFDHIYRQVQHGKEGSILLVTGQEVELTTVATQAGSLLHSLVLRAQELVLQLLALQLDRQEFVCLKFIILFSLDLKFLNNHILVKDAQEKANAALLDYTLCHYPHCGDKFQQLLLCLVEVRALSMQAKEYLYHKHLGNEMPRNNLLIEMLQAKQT

| SMILES | inhibition [1] | inhibition [2] | inhibition [3] | inhibition [4] |
| --- | --- | --- | --- | --- |
| COc1cccc(-c2cc(C(=O)Nc3ccncc3)c3ccccc3n2)c1 | 9.54% | 35.2% | 39.4% | -5.71% |
| Cn1c(=O)n(C)c2cc(NC(=O)CSc3nnc(-c4ccccc4O)n3-c3ccccc3)ccc21 | 30.1% (active) | 58.8% (active) | 54.8% (active) | -42.1% |
| CCC(=O)N1CCN(c2ccc(NC(=O)c3ccc([N+](=O)[O-])o3)cc2)CC1 | 17.6% | 78% (active) | 68.4% (active) | -25% |
| CC1CCCC(C)N1C(=O)COC(=O)Cc1ccc(F)cc1 (stereo not drawn) | -0.44% | 47.2% (active) | 44.5% (active) | 3.23% |
| Cc1c(F)cccc1NS(=O)(=O)c1ccc(N2CCCC2=O)cc1 | -2.14% | 56% (active) | 47.1% (active) | 3.58% |
| Cc1cc([N+](=O)[O-])ccc1NC(=O)CSc1nnc(C)n1C | -1.6% | 60.6% (active) | 47.1% (active) | -3.16% |
| COc1ccc(CCNC(=O)CSc2nc3[nH]c(=O)cc(O)c3s2)cc1 | 17.6% | 60.7% (active) | 51.7% (active) | -3.78% |
| CCOc1ccc(Br)cc1C1=NN(C(C)=O)C(c2ccc([N+](=O)[O-])s2)O1 (stereo not drawn) | 17.9% | 66.8% (active) | 63.2% (active) | -1.66% |
| COc1ccc(-c2nn(C)c(=O)c3ccccc23)cc1NS(C)(=O)=O | 49.6% (active) | 53.6% (active) | 41.2% | -52.2% |
| CCCCOc1ccc(Br)cc1CSC(=N)N | 16.4% | 103% (active) | 62.3% (active) | 83.2% (active) |
| COc1ccc(NC(=S)NCCc2ccc(F)cc2)c(OC)c1 | 7.84% | 10.5% | 18.5% | -8.33% |
| COc1cc(C(=O)Nc2ccccc2N2CCN(S(C)(=O)=O)CC2)cc(OC)c1OC | 9.79% | 44.5% (active) | 34% | -2.73% |
| CC(=O)NC(Cc1c[nH]c2ccccc12)C(=O)OCC(=O)Nc1ccc2c(c1)OCO2 (stereo not drawn) | 12.4% | 56.8% (active) | 56.7% (active) | -12.7% |
| Cc1ccc(NC(=O)COC(=O)c2cc(=O)c3ccccc3o2)c(Br)c1 | 7.74% | 50.4% (active) | 51.1% (active) | 2.1% |
| COc1ccc2c(c1)C1C=CCC1C(c1cc3c(cc1Br)OCO3)N2 (stereo not drawn) | -3.15% | 37% | 30.1% | -14.3% |
| Cc1[nH][nH]c(=O)c1N=Nc1ccc(S(N)(=O)=O)cc1 | 20.7% | 52.1% (active) | 51.5% (active) | 6.39% |
| CCCc1cc(=O)n2nc(N3CCC(C(=O)N4CCN(c5ccc(OC)cc5)CC4)CC3)sc2n1 | 12.6% | 56.5% (active) | 55.1% (active) | 49.8% (active) |
| O=C(Nc1ccccn1)c1ccc([N+](=O)[O-])o1 | 14.3% | 58.2% (active) | 59.1% (active) | -16.1% |
| COc1ccc(/C=N/NC(=O)c2ccc(NC(=O)c3cccc([N+](=O)[O-])c3)cc2)c(OC)c1 | 13.1% | 53.6% (active) | 46.5% (active) | 2.35% |
| COc1ccc(-c2cc(-c3ccc(O)cc3)nc(N)c2C#N)cc1 | 27.8% (active) | 58.3% (active) | 49% (active) | -19.5% |
| COc1ccc(C2=Nn3c(nnc3-c3ccncc3)SC2)cc1OC | 24.5% | 48% (active) | 39.6% | -2.76% |
| O=C(COC(=O)c1ccccc1O)Nc1ccc(N2CCOCC2)cc1 | 0.71% | 59.3% (active) | 60.4% (active) | -1.07% |
| COc1ccc(NC(=O)CSc2nc3nc(C)cc(C)c3c(=O)[nH]2)cc1 | 3.79% | 43.6% (active) | 48.5% (active) | -2.26% |
| O=C1CC(c2ccc3c(c2)OCCO3)Oc2ccc([N+](=O)[O-])cc21 (stereo not drawn) | 14.5% | -49.9% | -37% | -35.3% |
| O=C1C=C(NCCc2ccccc2)C2(CCCCC2)O1 | 3.62% | 59.9% (active) | 49.5% (active) | -3.99% |
| CCCn1c(=NC(=O)CCS(=O)(=O)c2ccccc2)sc2cc(S(N)(=O)=O)ccc21 | 1.11% | 32.3% | 31.1% | -13.8% |

| SMILES | inhibition [1] | inhibition [2] | inhibition [3] | inhibition [4] |
| --- | --- | --- | --- | --- |
| C=CC(=O)Nc1cccc(Oc2ncnc3[nH]cc(-c4cnc5ccccc5c4)c23)c1 | 27.3% | 67.9% (active) | 65.6% (active) | 18.2% |
| CCc1c(C)nc(SCC(=O)Nc2ccc3c(c2)OCCO3)[nH]c1=O | 14.5% | 63.7% (active) | 54.7% (active) | -6.83% |
| C=CCn1c(SCC(=O)Nc2ccccc2C)nc(O)cc1=O | 9.34% | 57.8% (active) | 52.2% (active) | -13.2% |
| Cc1cc2ncn(/N=C/c3ccc([N+](=O)[O-])o3)c2cc1C | 17.6% | 69.1% (active) | 68.2% (active) | -19.6% |
| O=C(NCc1cccc(C(F)(F)F)c1)c1cccc(Cl)c1Cl | 7.41% | 46.9% (active) | 48% (active) | 11.8% |
| CCOc1ccc(NC(=O)COC(=O)C2CCC(=O)N2)c([N+](=O)[O-])c1 (stereo not drawn) | 4.31% | 50.5% (active) | 43.6% (active) | -7.9% |
| COc1ccc(NC(=O)C2=CC(c3ccc(OC)c(OC)c3)=NS(=O)(=O)N2C)cc1 | 1.44% | 56.3% (active) | 49.4% (active) | 18.4% |
| COc1cc2cc(C(=O)NC(C)c3cccc4ccccc34)c(N)nc2cc1OC (stereo not drawn) | 34.5% (active) | 43.9% (active) | 59.1% (active) | 23.9% |
| CC(=O)Nc1ccc(NC(=O)CSc2nnc(-c3cc4ccccc4o3)n2C)cc1 | -0.36% | 42.7% (active) | 43.9% (active) | -5.84% |
| COc1ccc(NC(=O)CSc2nnc(Cc3ccccc3)c(=O)n2N)c(OC)c1 | 5.02% | 51% (active) | 54.2% (active) | 5.51% |
| CC(CCc1ccccc1)NC(=O)COc1ccc(S(=O)(=O)N2CCOCC2)cc1[N+](=O)[O-] (stereo not drawn) | -7.62% | 35.2% | 31.7% | 24.5% |
| CC(Nc1ncnc2sccc12)c1ccccc1 (stereo not drawn) | 25.8% | 64.5% (active) | 64.9% (active) | 57.7% (active) |
| CC(=O)N1CCc2c(sc(NC(=O)CCS(=O)(=O)c3ccccc3)c2C#N)C1 | -5.27% | 60.1% (active) | 55.1% (active) | -11% |
| CC1CCC2(CC1)NC(=O)N(CC(=O)Nc1ccc3c(c1)CCC3)C2=O (stereo not drawn) | 39.1% (active) | 49.1% (active) | 48.9% (active) | 12.8% |
| CCCc1cc(=O)oc2cc(OCC(=O)NC3CC(C)(C)NC(C)(C)C3)ccc12 | -0.91% | 53% (active) | 45.7% (active) | 2.6% |
| Cc1nc2cc(N3CCCCC3)c(NC(=O)c3cccnc3)cc2c(=O)n1Cc1ccccc1 | 10.7% | 57.6% (active) | 57.2% (active) | -17% |
| COc1ccc(/C=C2/CSC/C(=C/c3ccc(OC)c(OC)c3)C2=O)cc1OC | -4.62% | 74.5% (active) | 74.9% (active) | 76.8% (active) |
| c1cncc(-c2nc(N3CCCCCC3)c3ccccc3n2)c1 | 20.8% | 56.4% (active) | 62.8% (active) | 10.4% |
| CC(=O)c1ccc(-c2c(C)cc3oc(=O)cc(-c4ccccc4)c3c2C)cc1 | -6.71% | 57% (active) | 52.6% (active) | -3.38% |
| CN(C)c1cc[n+](Cc2c(Cl)cccc2Cl)cc1 | 7.95% | 73.2% (active) | 68.2% (active) | 45.7% (active) |
| OCCCNc1ncnc2oc(-c3ccccc3)c(-c3ccccc3)c12 | 9.63% | 35.1% | 27.6% | 13.3% |
| CNC(=O)c1cccc(NC(=O)c2cc(-c3ccccc3)nc3c2cnn3C(C)C)c1 | 29.4% (active) | 51.7% (active) | 49.4% (active) | -19.8% |
| CC(=O)Nc1cc(-c2cccc(F)c2)cn2c(-c3ccc(S(C)(=O)=O)cc3)cnc12 | 8.88% | 50.2% (active) | 54.6% (active) | -14.3% |
| NC(=O)CC[C@H](NC(=O)c1ccc(F)cc1)C(=O)OCC(=O)Nc1ccc(N2CCOCC2)cc1 | 0.81% | 57.5% (active) | 47.9% (active) | -8.19% |
| CCCC(=O)N1CCN(c2ccc(NC(=O)c3ccc([N+](=O)[O-])o3)cc2)CC1 | -1.48% | 52.9% (active) | 55.4% (active) | -18.4% |
| Cc1cc(C)c(SCCc2ccncc2)c(C)c1 | 5.23% | 63.7% (active) | 57.5% (active) | 34.3% (active) |
